Source: PubChem BioAssay (NCATS)
Several values for one entry are separate records, joined by “and”; a condition that tells them apart may be missing. Identical values can stand only once. Inconclusive results are not listed. Activity calls are given as the source filed them. Unless noted, calls come from the whole dose curve; as a rule, active = well fitted curve in the direction sought with a large enough effect; inconclusive = small, poorly fitted or top-dose-only effect, or another doubt; inactive = no such curve, though single readings can be large; an effect the other way counts as inactive or inconclusive.

Columns and labels:
[1] = biological target: Cellular tumor antigen p53 (Homo sapiens) (UniProt P04637); experiment: Primary qHTS for small molecule compounds that upregulate eGFP-tagged delta133p53alpha (in N-terminal) cells. (AID 2060322); conditions: NCI-H358 eGFP-delta133p53alpha fluorescence, 24 h; activation: active compounds read high;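 note: series mostly up to about 56 µM; 0% = DMSO vehicle and 100% = reference activator; nearly all actives have a fitted effect of over 75% in size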
In short: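 NCI-H358 cells pre-induced 24 h with 10 ng/ml doxycycline to express N-terminal eGFP-delta133p53alpha, then dosed 24 h at 37C without doxycycline; fixed, Hoechst-stained, GFP intensity by laser scanning cytometry, normalized to DMSO (0%) and 57.5 uM 5-azacytidine (100%).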

[2] = qHTS for Inhibitors of the Aldehyde Dehydrogenase Family (ALDH1A2, ALDH1A3, ALDH2, ALDH3A1) (AID 2061307); note: nearly all actives have a fitted effect of over 50% in size; for Potency: test system not described further here; potency is the fitted concentration of half-maximal effect
[3] = biological target: Aldehyde dehydrogenase, mitochondrial (Homo sapiens) (UniProt P05091); experiment: qHTS for Inhibitors of the Aldehyde Dehydrogenase Family (ALDH2) Primary screen (AID 2061308);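 note: plate controls were vehicle for no effect and reference inhibitor for full effect; nearly all actives have a fitted effect of over 55% in size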
[4] = biological target: Retinaldehyde dehydrogenase 3 (Homo sapiens) (UniProt P47895); experiment: qHTS for Inhibitors of the Aldehyde Dehydrogenase Family (ALDH1A3) Validation screen (AID 2061312); note: nearly all actives have a fitted effect of over 45% in size; note: potency is the fitted concentration of half-maximal effect
[5] = biological target: Retinal dehydrogenase 2 (Homo sapiens) (UniProt O94788); experiment: qHTS for Inhibitors of the Aldehyde Dehydrogenase Family (ALDH1A2) Confirmation screens (AID 2061314); note: nearly all actives have a fitted effect of over 65% in size; note: potency is the fitted concentration of half-maximal effect
[6] = biological target: Retinaldehyde dehydrogenase 3 (Homo sapiens) (UniProt P47895); experiment: qHTS for Inhibitors of the Aldehyde Dehydrogenase Family (ALDH1A3) Primary screen (AID 2061315); note: potency is the fitted concentration of half-maximal effect
[7] = biological target: Aldehyde dehydrogenase 1A1 (Homo sapiens) (UniProt P00352); experiment: qHTS for Inhibitors of the Aldehyde Dehydrogenase Family (ALDH1A1) Confirmatory screens (AID 2061316); note: nearly all actives have a fitted effect of over 65% in size; note: potency is the fitted concentration of half-maximal effect
[8] = biological target: Retinaldehyde dehydrogenase 3 (Homo sapiens) (UniProt P47895); experiment: qHTS for Inhibitors of the Aldehyde Dehydrogenase Family (ALDH1A3) Confirmatory screens (AID 2061311); note: nearly all actives have a fitted effect of over 60% in size; note: potency is the fitted concentration of half-maximal effect
[9] = BET inhibitor-based combinations targeting novel dependencies in MECOM-rearranged (r) AML: SET-2 cell line (AID 2202231); conditions: SET-2 AML cells viability, CellTiter-Glo luminescence, 48 h; viability: active compounds read low, series mostly up to about 46 µM;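 note: plate controls were DMSO treated cells for no effect and wells without cells for full effect; nearly all actives have a fitted effect of over 35% in size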
In short: (§1)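 Readout: CellTiter-Glo luminescence. Exposure: 48 h, 11 concentrations, 500 cells/well. Metric: AUC and within-line Z-AUC after DMSO/empty-well normalization.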

[10] = BET inhibitor-based combinations targeting novel dependencies in MECOM-rearranged (r) AML: MV-4-11 cell line (AID 2202233);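 note: plate controls were DMSO for no effect and blank wells for full effect; nearly all actives have a fitted effect of over 45% in size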
In short: (§2)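 Seeding density was 500 cells/well, and drug exposure lasted 48 hr under standard culture conditions. Read-out used CellTiter-Glo reagent with a 15 min room-temperature incubation before luminescence measurement; AUC and Z-AUC summarize the normalized responses.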

[11] = BET inhibitor-based combinations targeting novel dependencies in MECOM-rearranged (r) AML: HNT-34 cell line (AID 2202234);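 note: plate controls were vehicle wells for no effect and cell-free wells for full effect; nearly all actives have a fitted effect of over 35% in size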
In short: as §2

[12] = BET inhibitor-based combinations targeting novel dependencies in MECOM-rearranged (r) AML: UCSD-AML1 cell line (AID 2202235);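 note: series mostly up to about 46 µM; plate controls were DMSO vehicle wells for no effect and blank wells for full effect; nearly all actives have a fitted effect of over 40% in size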
In short: as §2

[13] = BET inhibitor-based combinations targeting novel dependencies in MECOM-rearranged (r) AML: AML-191 cell line (AID 2202236;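 note: plate controls were vehicle wells for no effect and wells without cells for full effect; nearly all actives have a fitted effect of over 35% in size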)
In short: as §1

[14] = BET inhibitor-based combinations targeting novel dependencies in MECOM-rearranged (r) AML: AML-194 cell line (AID 2202237;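 note: plate controls were vehicle wells for no effect and wells without cells for full effect; nearly all actives have a fitted effect of over 40% in size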)
In short: as §1

[15] = biological target: Aldehyde dehydrogenase, mitochondrial (Homo sapiens) (UniProt P05091); experiment: qHTS for Inhibitors of the Aldehyde Dehydrogenase Family (ALDH2) Confirmatory screens (AID 2061303; active = well fitted inhibition curve with a large enough effect; title and protocol of this record describe different tests; note: % is set by controls: 0 for no effect and ±100 for the full control effect; nearly all actives have a fitted effect of over 45% in size)

Chain of Cellular tumor antigen p53 (Homo sapiens) (P04637 whole entry, looked up): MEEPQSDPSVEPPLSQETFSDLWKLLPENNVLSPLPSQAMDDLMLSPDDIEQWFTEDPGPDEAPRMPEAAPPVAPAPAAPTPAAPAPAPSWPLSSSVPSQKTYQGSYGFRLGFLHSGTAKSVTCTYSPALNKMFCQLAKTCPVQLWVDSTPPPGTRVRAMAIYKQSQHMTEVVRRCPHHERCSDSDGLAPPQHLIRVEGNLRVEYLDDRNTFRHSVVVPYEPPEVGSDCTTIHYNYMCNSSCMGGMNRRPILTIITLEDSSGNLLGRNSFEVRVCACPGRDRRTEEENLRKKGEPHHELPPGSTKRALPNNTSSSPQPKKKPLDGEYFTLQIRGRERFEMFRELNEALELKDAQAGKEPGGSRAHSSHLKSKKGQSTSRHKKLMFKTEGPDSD

O=C(NCc1ccc(S(=O)(=O)c2cc(F)cc(F)c2)cc1)c1ccc2nccn2c1
active: Potency [2] 10.1 µM | Potency [7] 11.3 µM
inactive: activation [1] 17.2% | Potency [3] | Potency [4] | Potency [5] | Potency [6]

C[C@@H]1O[C@@H](O[C@@H]2[C@@H](O)[C@@H](O[C@]3(CO)O[C@H](CO)[C@@H](O)[C@@H]3OC(=O)/C=C/c3ccc(O)cc3)O[C@H](CO)[C@H]2OC(=O)/C=C/c2ccc(O)cc2)[C@H](O)[C@H](O)[C@H]1O[C@@H]1O[C@@H](C)[C@H](O[C@@H]2OC[C@](O)(CO)[C@H]2O)[C@@H](O)[C@H]1O
inactive: activation [1] -2.68% | Potency [2] | Potency [3]

O=C(O)c1cc(C(F)(F)F)ccc1N1CC[C@H](OCc2ccccn2)C1
inactive: activation [1] -17% | Potency [2] | Potency [3] | Potency [8] | Potency [6] | Potency [7]

CC[C@@H](Nc1c(Nc2cccc(C(=O)N(C)C)c2O)c(=O)c1=O)c1cc(C(C)C)co1
inactive: activation [1] -2.39% | Potency [3] | Potency [4] | Potency [5] | Potency [7]
active: Potency [2] 5.62 µM and 7.08 µM

Cc1nnc(C(=O)NC(C)(C)c2nc(C(=O)NCc3ccc(F)cc3)c(O)c(=O)n2C)o1
inactive: activation [1] 12.2% and -3.35% and -11.5% | Potency [3] | Potency [4] | Potency [6] | Potency [7] | viability [9] 118% | Potency [10] | Potency [11] | Potency [12] | Potency [13] | Potency [14]
active: Potency [2] 1.59 µM

Cc1cc(C)c2c(c1)C(N(Cc1cc(C(F)(F)F)cc(C(F)(F)F)c1)c1nnn(C)n1)CCCN2CC1CCC(C(=O)O)CC1 (configuration not stated)
inactive: activation [1] 26.7% | Potency [2] | Potency [3]
active: Potency [4] 2.82 µM | Potency [5] 20.1 µM

OCC1OC(Oc2cc(O)cc(/C=C/c3ccc(OC4OC(CO)C(O)C(O)C4O)cc3O)c2)C(O)C(O)C1O (configuration not stated)
inactive: activation [1] -9.16% | Potency [3]
active: Potency [2] 10 µM | Potency [6] 4.47 µM

O=C(C1OC1/C=C/c1ccc2c(c1)OCO2)N1CCCCC1 (configuration not stated)
inactive: activation [1] -6.11% | Potency [2] | Potency [3] | Potency [5]

OC[C@H]1O[C@@H](O[C@H]2[C@H](O)[C@@H](CO)O[C@@H](OCc3ccccc3)[C@@H]2O[C@@H]2OC[C@](O)(CO)[C@H]2O)[C@H](O)[C@@H](O)[C@@H]1O
inactive: activation [1] -11.5% | Potency [2] | Potency [3]
active: Potency [8] 12.3 µM

COc1ccc2c(c1)O[C@H](O[C@@H]1O[C@H](CO)[C@@H](O)[C@H](O)[C@H]1O)C(=O)N2
inactive: activation [1] -12.5% | Potency [2] | Potency [3]
active: Potency [8] 13.9 µM | Potency [6] 6.31 µM

CC1CC(=O)[C@]2(O)C(C(=O)OCCc3ccc(O)c(O)c3)=CO[C@@H](O[C@@H]3O[C@H](CO)[C@@H](O)[C@H](O)[C@H]3O)[C@H]12 (some centres not stated)
active: Potency [7] 12.3 µM
inactive: activation [1] 6.87% | Potency [2] | Potency [3] | Potency [5]

C=C1C(O)CCC2(C)CC3(OC)OC(=O)C(C)=C3CC12 (configuration not stated)
inactive: activation [1] -6.87% | Potency [15] | Potency [6]

COC(=O)C1=COC(OC2OC(CO)C(O)C(O)C2O)C2C(COC(=O)/C=C/c3ccc(O)c(O)c3)C(O)C(O)C12 (configuration not stated)
inactive: activation [1] -6.25% | Potency [2] | Potency [3] | Potency [5] | Potency [7]

O=C(O)c1cc(O[C@@H]2O[C@H](CO[C@@H]3OC[C@@H](O)[C@H](O)[C@H]3O)[C@@H](O)[C@H](O)[C@H]2O)c2ccccc2c1O
active: Potency [8] 1.38 µM | Potency [5] 2.46 µM | Potency [6] 2.82 µM | Potency [7] 0.693 µM
inactive: activation [1] 9.92% | Potency [15]

COCC(=O)NC/C=C/c1ccc2ncnc(Nc3ccc(Oc4ccc(C)nc4)c(C)c3)c2c1
inactive: activation [1] 0% | Potency [3] | Potency [8] | Potency [5] | Potency [6]
active: Potency [2] 7.12 µM

N#Cc1ccc2[nH]cc(CCCCN3CCN(c4ccc5oc(C(N)=O)cc5c4)CC3)c2c1
inactive: activation [1] 11.5% | Potency [3] | Potency [4] | Potency [6]
active: Potency [2] 2.24 µM | Potency [8] 15.8 µM | Potency [5] 15.8 µM

COc1ccc2c(OC)c3ccoc3nc2c1OC
inactive: activation [1] -3.05% | Potency [3]
active: Potency [2] 28.2 µM | Potency [8] 4 µM | Potency [5] 0.896 µM | Potency [7] 2.83 µM

CN(C)c1cccc(Oc2cnc(Nc3cccc(O)c3)nc2)c1
active: Potency [4] 8.91 µM
inactive: activation [1] 2.86% | Potency [15]
